NPSR antagonist: blocks cAMP signaling of the human neuropeptide S receptor; Q6W5P4; CHO-NPSR cells, cAMP TR-FRET, antagonist mode; Potency, µM (top dose mostly 38.3 µM), for inactives: at the top dose activity change, negative = inhibition, hits mostly inhibitors; 220,000 tested, 1% active; also: nearly all actives have a fitted effect of over 50% in size
Tau fluor counter: counter-screen for tau fibril formation inhibitors; tau K18 P301L Alexa594 fluorescence, heparin fibrillization; 280,000 tested, 0.93% active; AID 1463; Potency, µM (highest dose often 57.7 µM), for inactives: at the highest dose activity change, negative = decrease; also: nearly all actives have a fitted effect of over 55% in size
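Human K18 P301L tau (15 uM unlabeled plus 0.24 uM Alexa 594-labeled, final) in 100 mM sodium acetate pH 7 was mixed with compound and 20 uM heparin and incubated 6 hr at 37 C.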
Tau fibril FP: tau fibrillization inhibition (FP). 280,000 tested, 0.39% active. P10636. K18 P301L tau heparin fibrillization, Alexa594 FP, 6 h. Potency, µM (series often up to 57.7 µM), inactives show top-dose activity, negative = inhibition, actives largely listed as inhibitors. AID 1468; also: nearly all actives have a fitted effect of over 55% in size
Target sequence (P10636 561-689 P618L limits assumed): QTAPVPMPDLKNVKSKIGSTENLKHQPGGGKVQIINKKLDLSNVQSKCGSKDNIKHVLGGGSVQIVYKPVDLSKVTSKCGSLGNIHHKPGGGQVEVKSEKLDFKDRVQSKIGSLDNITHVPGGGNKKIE
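K18 P301L tau (15 uM unlabeled/0.24 uM Alexa 594-labeled, final) + compound + heparin 20 uM final; 100 mM NaOAc pH 7; 6 hr 37 C; ThT 30 uM final added, 1 hr RT; FP ex 555/em 632 nm.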
ALDH1A1 inh: blocks purified human ALDH1A1 activity | P00352 | Potency, µM (titrated, usually from 75.3 µM), inactives show at the highest dose activity, negative = inhibition, usual class: inhibitors | Purified ALDH1A1, NADH fluorescence, propionaldehyde substrate | 220,000 tested, 7.3% active; active = well fitted inhibition curve with a large enough effect, not every such curve was filed as active; inconclusive = small, poorly fitted or top-dose-only effect, or another doubt; inactive = no such curve, though single readings can be large or run the other way;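 also: plate controls were no enzyme wells and a reference inhibitor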
HPGD block: inhibitors of human 15-hydroxyprostaglandin dehydrogenase (HPGD); P15428; purified HPGD, NADH fluorescence kinetic, PGE2 substrate; Potency, µM, for inactives: top-dose activity change, negative = inhibition, hits mostly inhibitors; 150,000 tested, 4.3% active; active = well fitted inhibition curve with a large enough effect, not every such curve was filed as active; inconclusive = small, poorly fitted or top-dose-only effect, or another doubt; inactive = no such curve, though single readings can be large or run the other way
Target sequence (P15428 whole entry, looked up): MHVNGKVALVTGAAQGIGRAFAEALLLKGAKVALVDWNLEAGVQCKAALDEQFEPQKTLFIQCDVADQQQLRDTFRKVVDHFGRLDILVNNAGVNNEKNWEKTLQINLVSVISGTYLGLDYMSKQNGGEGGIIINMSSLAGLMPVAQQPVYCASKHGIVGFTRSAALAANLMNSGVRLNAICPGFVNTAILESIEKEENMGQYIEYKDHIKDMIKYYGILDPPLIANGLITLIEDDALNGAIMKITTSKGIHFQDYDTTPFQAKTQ
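20 nM HPGD preincubated 15 min at room temperature with compound in 50 mM Tris-HCl pH 8, 0.01% Tween 20. Started with 1 mM NAD+ and 30 uM prostaglandin E2; NADH fluorescence (360/450 nm) read 5 times over 30-s intervals, last minus first.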
Tau fibril ThT: inhibitors of human tau fibril formation, thioflavin T binding | P10636 | recombinant tau K18 P301L (four-repeat tau fragment), heparin-induced fibrillization, ThT fluorescence | Potency, µM (series often up to 57.4 µM), without a hit: top-dose activity, negative = inhibition, hits mostly inhibitors | 270,000 tested, 2.1% active | AID 1460; also: nearly all actives have a fitted effect of over 55% in size
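Recombinant human tau K18 fragment […] carrying P301L, 15 uM unlabeled plus 0.24 uM Alexa 594-labeled, was fibrillized with 20 uM heparin in 100 mM sodium acetate pH 7 for 6 hr at 37 C; 30 uM ThT fluorescence read after 1 hr.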
* hit, by the source's call; ? = inconclusive; . = no result shown; [ ] = remark or other dose. The list is not random: actives were taken first. Their share in the collection is about 9.5%. Unless noted, calls follow the shape of the dose curve; as a rule, active = well fitted curve in the direction sought with a large enough effect; inconclusive = small, poorly fitted or top-dose-only effect, or another doubt; inactive = no such curve, though single readings can be large; an effect the other way counts as inactive or inconclusive. Unless noted, % is scaled to controls: 0 for no effect and ±100 for the full control effect; potency is read from the fitted curve at half-maximal effect.

SMILES	NPSR antagonist	Tau fluor counter	Tau fibril FP	ALDH1A1 inh	HPGD block	Tau fibril ThT
COc1cccc(NC(=O)CSc2nc3ccccc3c(=O)n2CCCC(=O)N2CCCC2)c1	-16.0%[46.1 µM]	-14.5%	8.4%	?	28.2µM*	-13.6%
C/C=C/C=C/C=O	.	.	.	25.1µM*	-8.1%	.
O=c1oc2ccccc2c2c1C(c1ccc(Cl)cc1)Nc1ccc3ccccc3c1-2 (stereo not drawn)	?	-26.5%	4.2%	?	?	0.6%
O=C(CCS(=O)(=O)c1ccc(Br)cc1)Nc1cc(F)ccc1F	-9.6%	-2.2%	-4.9%	22.4µM*	-2.3%	-7.2%
Cc1ccc2nc(N(Cc3cccnc3)C(=O)COc3ccccc3)sc2c1	.	-4.9%	-1.6%	.	.	-6.3%
CCN(Cc1ccncc1)C(=O)c1cccs1	-2.3%[46.1 µM]	0.8%	-6.1%	6.3%	-2.3%	-11.0%
CCn1c(C)cc(/C=C2/NC(=O)N(Cc3ccccc3F)C2=O)c1C	-7.6%	-28.0%	-9.9%	1.78µM*	?	?
O=C(NP(=O)(N1CCOCC1)N1CCOCC1)C1=C(N2CCOCC2)/C(=C\c2ccccc2)CC1	10.3%	-1.9%	-1.4%	3.55µM*	.	-16.1%
Cc1cccc(C)c1-n1c(C)cc(/C=C2\NC(=O)NC2=O)c1C	-30.1%[46.1 µM]	-2.2%	0.3%	15.8µM*	?	-0.7%
Cc1ccc(Cn2c(O)c(N=NC(=S)Nc3ccccc3F)c3ccccc32)cc1	-13.6%	?	-0.7%	11.2µM*	.	-20.2%
Cc1cc2ccccn2c1C(=S)NC(=O)c1ccccc1	-24.8%	-19.1%	1.6%	?	-16.2%	15.8µM*
CCCCC(CC)C(=O)Nc1ccc(C#N)cc1 (stereo not drawn)	-10.4%[46.1 µM]	-10.1%	-3.6%	5.3%	-11.7%	3.3%
CCCNC(=O)c1onc(CSc2ccncc2)c1C(=O)NCCC	4.0%	-12.0%	-6.4%	.	.	-8.7%
CC12CCC(C(=O)NCc3ccccc3)(OC1=O)C2(C)C (stereo not drawn)	-11.9%[46.1 µM]	2.3%	-1.4%	-13.4%	-12.8%	1.4%
COc1cccc(N=C2C(=O)N3CCCc4cccc2c43)c1	5.1%	-14.3%	-3.9%	0.159µM*	-11.3%	?
CC(C(=O)NC1CCCC1)N(C(=O)c1snc(C(N)=O)c1N)c1ccc2c(c1)OCCO2 (stereo not drawn)	-8.2%[46.1 µM]	-9.3%	-0.8%	12.6µM*	-19.6%	-9.9%
CCOC(=O)C(C#N)C(c1cccnc1)c1c(C)[nH][nH]c1=O (stereo not drawn)	-4.2%[46.1 µM]	-4.8%	-7.8%	-7.1%	-0.4%	-7.7%
O=C(Nc1nc(-c2ccccn2)cs1)C1COc2ccccc2O1 (stereo not drawn)	-22.8%[46.1 µM]	2.7%	7.5%	5.8%	-10.1%	1.5%
CCOc1ccc(N2C(=O)C3C4C=CC(CC4)C3C2=O)c([N+](=O)[O-])c1 (stereo not drawn)	-2.0%[46.1 µM]	-8.6%	-9.9%	28.2µM*	-21.2%	0.9%
Cc1ccc(-c2cc(-c3ccccc3C)[nH]n2)c(O)c1	?	-0.7%	-7.2%	0.7%	10µM*	2.7%
Cc1cccc(N2CCN(C(=O)c3c4c(nc5ccccc35)C(=O)N(C3CCCCC3)C4)CC2)c1C	.	-1.9%	-6.1%	.	.	?
O=C(c1cnn(C(=O)c2cccc(S(=O)(=O)N3CCOCC3)c2)c1)c1cc(Cl)cc(Cl)c1O	26.8%	-21.2%	9.7%	1.9%	.	?
S=c1[nH]nc(-c2ccncc2)n1/N=C/c1cn(-c2ccccc2)nc1-c1ccccc1	40.0%	-26.2%	2.1%	.	.	2.0%
Cc1cn(C)c(CC(=O)N2CCN(c3cccc(C(F)(F)F)c3)CC2)c1C(=O)O	.	2.8%	-10.6%	.	.	9.6%

High-throughput results: PubChem BioAssay, National Center for Advancing Translational Sciences (NCATS)
